About 83,000 compounds went through this panel and 20% of them were active in at least one assay; those are over-represented in the sample as a whole.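 96-well plates, one dose, 48 hours. Percent growth reported; active if below 10.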 Values without a mark were called inactive. Activity calls are given as the source filed them.

The test deals with HS 578T breast. Nature of the test: NCI-60 one-dose screen, 48 h (100 = growth as untreated, 0 = no growth, -100 = all killed). To be noted: 10 µM unless noted.
As to `CCC(=O)Nc1ccc(-c2nc(-c3cccc(O)c3)c(-c3ccnc(Br)c3)[nH]2)cc1`, the growth was 23%.

Regarding `NC(=O)c1c(NC(=O)c2cccc(OC(F)(F)F)c2)sc2c1CCC(=O)C2`, the growth was 40.4%.

`COc1cc(C2=NN(C(C)=O)C(c3ccc(N4CCOCC4)cc3)C2)cc(OC)c1OC` (stereo not drawn): the growth is 108%.

Take `CCC(=O)Nc1cc(Nc2cc(NC3CC3)n3ncc(C#N)c3n2)ccc1C`: the growth was -17.4% (active).

For the compound `O=C(CSc1ccc(-c2nc3ccccc3[nH]2)cn1)N1CCN(c2ccccc2F)CC1`, the growth is 89.4%.

Regarding `NCCN1CCN(c2nc(-c3ccccc3)nc3nc(-c4ccccc4)oc23)CC1`, the growth is 100%.

As to `CCN(CC)Cc1c(-c2cccc(OC(F)(F)F)c2)[nH]c2ccc(N3CCCC3)cc2c1=O`, the growth was 87.3%.

Regarding `C#C[C@]1(O)CC[C@H]2[C@@H]3CC=C4c5sc(-c6ccc(OC)cc6)nc5CC[C@]4(C)[C@H]3CC[C@@]21C`, the growth is 2.91% (active).

With `C#C[C@]1(O)CC[C@H]2[C@@H]3CC=C4c5sc(Nc6cc(OC)ccc6OC)nc5CC[C@]4(C)[C@H]3CC[C@@]21C`, the growth is -13.8% (active).

Take `O=C(Nc1cccc(-c2nc(-c3ccc(NC(=O)c4cccnc4)cc3Cl)no2)c1)Nc1ccc(NC(=O)C2CC2)c(C(F)(F)F)c1`: the growth was -31% (active).

As to `O=C(Nc1ccc(-c2nc(-c3cccc(O)c3)c(-c3ccnc(Br)c3)[nH]2)cc1)c1ccccc1`, the growth was -24.1% (active).

On to `COc1ccccc1N1CCN(C2=NN=C(c3cccc(Cl)c3)c3ccccc3C2)CC1`, for which the growth is 18.9%.

`O=C(NNc1nc2cc(F)c(F)cc2n2cccc12)c1ncccn1`: the growth was 49.1%.

As to `O=C(CN1C(=O)CSC1=O)Nc1ccc(C(=O)/C=C/c2cc3ccccc3nc2Cl)cc1`, the growth is 82.7%.

Consider `O=C(C[n+]1ccnc2ccccc21)c1ccc(O)c(O)c1`, for which the growth was 94.4%.

On to `Cn1ccnc1C(=O)/C=C/c1ccc(C(=O)Nc2ccc(NC(=O)CCNC(=O)c3csc(Br)n3)cc2)cc1`, for which the growth is 95.5%.

As for `COc1ccc(Oc2ccc(C3CC(c4cc(OC)c(OC)c(OC)c4)=NN3C(C)=O)cc2)cc1` (stereo not drawn), the growth is 51.3%.

Consider `O=C1/C(=C/c2ccccc2[N+](=O)[O-])Oc2ccc(O)cc21`, for which the growth was 53.6%.

For the compound `O=c1c2ccccc2nc(COc2ccccc2)n1/N=C/C=C/c1ccccc1`, the growth was 94.4%.

For the compound `C#C[C@]1(O)CC[C@H]2[C@@H]3CC=C4c5sc(C6CC6)nc5CC[C@]4(C)[C@H]3CC[C@@]21C`, the growth was 68.1%.

Take `Cc1ccc(S(=O)(=O)N/N=C/c2cn(-c3ccc(F)cc3)nc2-c2ccc(S(C)(=O)=O)cc2)cc1`: the growth is 107%.

On to `C#C[C@]1(O)CC[C@H]2[C@@H]3CC=C4c5sc(-c6ccccn6)nc5CC[C@]4(C)[C@H]3CC[C@@]21C`, for which the growth is 14.4%.

In the case of `CCOC(=O)c1c(NC(=O)c2cccc(C(F)(F)F)c2)sc2c(CN3CCN(C)CC3)c(O)ccc12`, the growth was 76.3%.

On to `CCOC(=O)Nc1ccc(-c2nc(-c3cccc(O)c3)c(-c3ccnc(Br)c3)[nH]2)cc1`, for which the growth is -2.07% (active).

With `COc1ccc(NS(=O)(=O)c2ccc(-c3cnc(C4CC4)o3)cc2)cc1Cl`, the growth is 28.1%.

Turning to `O=S(=O)(Nc1ccc(I)c(Cl)c1)c1ccc(-c2cnc(C3CC3)o2)cc1`, the growth is 17.9%.

For the compound `O=S(=O)(Nc1ccc2c(c1)OC(F)(F)O2)c1ccc(-c2cnc(C3CC3)o2)cc1`, the growth is 40.6%.

Regarding `O=C(CN1CCN(c2cc(=O)n(-c3ccccc3)c3ccccc23)CC1)Nc1ccc([N+](=O)[O-])cc1`, the growth is 89.9%.

As for `CN(c1ccc(Cl)cc1)S(=O)(=O)c1ccc(-c2cnc(C3CC3)o2)cc1`, the growth is 49.3%.

`O=C(/C=C/c1cn(-c2ccccc2)nc1-c1ccc(Cl)cc1)c1cc2ccccc2oc1=O`: the growth was 66.5%.

Regarding `O=C1C[C@@H](c2ccccc2)Oc2c(Cc3ccccc3O)c(O)c(Cc3cc(Cc4cc(Cc5ccccc5O)ccc4O)ccc3O)c(O)c21`, the growth is 85.4%.

With `CCC(CC)N1C(=O)/C(=c2\sc3n(c2=O)C2C(NN=3)N(CC)C(=O)N2CC)c2ccccc21` (stereo not drawn), the growth is 25.6%.

In the case of `COC(=O)Nc1ccc(-c2nc(-c3cccc(O)c3)c(-c3ccnc(Br)c3)[nH]2)cc1`, the growth was 27.7%.

As for `CC(=O)Nc1ccc(NC(=O)Nc2cccc(-c3nc(-c4ccc(NC(=O)c5cccs5)cc4Cl)no3)c2)cc1C(F)(F)F`, the growth was -28.3% (active).

In the case of `O=S(=O)(Nc1cc(Cl)cc(Cl)c1)c1ccc(-c2cnc(C3CC3)o2)cc1`, the growth was 36.7%.

For the compound `CC(=O)Nc1ccc(NC(=O)Nc2cccc(-c3nc(-c4ccc(NC(=O)c5cccnc5)cc4Cl)no3)c2)cc1C(F)(F)F`, the growth was -22.9% (active).

Turning to `O=C(Nc1cccc(-c2nc(-c3ccc(NC(=O)c4cccs4)cc3Cl)no2)c1)Nc1ccc(NC(=O)C2CC2)c(C(F)(F)F)c1`, the growth was -27.1% (active).

As to `CN1C(=O)N(C)C2Nn3c(s/c(=C\c4ccccn4)c3=O)=NC21` (stereo not drawn), the growth is 113%.
